Screening results deposited in PubChem BioAssay by several laboratories.
A selection: hits, their analogues and other compounds. The true share with any hit is near 3.1%.
HSP90 refold inh: HSP90 inhibitors, primary screen, cell lysate, luminescence | AID 1789, 2009 | Rabbit reticulocyte lysate, luciferase refolding luminescence, 3 h | Heat shock protein HSP 90 (rabbit reticulocyte lysate; luciferase refolding) | actives 0.91% (n = 290,000) | inhibition, % at 5.6 µM;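 active = inhibition above the screen-wide mean plus 3 SD, computed separately per campaign, cut at about 16% in these data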;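 note: 0% = DMSO wells and 100% = 60 µM geldanamycin wells; inhibitors lower the luminescence because luciferase stays unfolded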
HSF1 inhib: HSF1 inhibitors in luciferase reporter cells, primary screen, cell-based, NIH3T3, luminescence | NIH3T3-HGL HSE-luciferase, MG132-induced, luminescence 8 h; active compounds read low | activity change, negative = inhibition, % at 7.5 µM (by protocol) | actives 0.77% (n = 300,000) | AID 2098, 2009;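 active = more than half of replicate wells show activity change below -50%, luminescence cut by over half; inconclusive = some wells, but at most half, below -50%; inactive = no replicate well below -50%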;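 note: luciferase reports HSF-1 transcriptional activity via heat shock element; 0% = median of DMSO wells and -100% = zero luminescence signal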
HIF act: HIF pathway transcriptional activators, primary screen, cell-based, U2OS HRE-luciferase, luminescence | U2OS HRE-luciferase reporter; normalized: DMSO 0%, desferrioxamine 100% | activation, % at 7.5 µM (by protocol) | actives 0.32% (n = 300,000);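 active = mean activation of at least 10% of the iron chelator positive control signal, with at least half of replicates also reaching 10%; inconclusive = mean and replicate majority disagree about reaching 10%; inactive = mean and most replicates under 10%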
HSF-1 act: HSF-1 activators, primary screen, NIH3T3-HGL cells, MG132 stress, luminescence, single point. NIH3T3-HGL HSF-1 luciferase reporter, 8 h; 100% = twice DMSO control signal. activation, % at 9 µM. actives 1.7% (n = 300,000);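 active = mean replicate activation of at least 50% with a set share of replicates each reaching 50%; inconclusive = only one of those two conditions met; inactive = mean below 50% and too few replicates reaching it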;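 note: 0% = median of the neutral control wells and 100% = twice that signal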
ARNT-TACC3 inh: disruptors of ARNT/TACC3 protein interaction, primary screen, biochemical, AlphaScreen, single concentration; Transforming acidic coiled-coil-containing protein 3 (Homo sapiens), Q9Y6A5; AlphaScreen His-ARNT PAS-B/GST-TACC3 binding, luminescence; TACC3 fragment carries E629A point mutation; inhibition, % at 9.99 µM; actives 0.66% (n = 390,000); AID 623870, 2012;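 active = mean inhibition of replicates at least 50% and at least half of replicates each reaching 50%; inconclusive = half or more replicates reach 50% but mean below 50%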;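 note: 0% = complete ARNT plus TACC3 wells and 100% = ARNT alone without TACC3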
Starred values were filed as active, the others as inactive.

Screening Cc1ccc(C(=O)C(C)OC(=O)c2ccccc2[N+](=O)[O-])cc1 (stereo not given) returned HSP90 refold inh 6.3, HSF1 inhib 50.6, HIF act 1.5, HSF-1 act 86.5* and ARNT-TACC3 inh -7.2.
`O=C1N(Cc2ccccc2)CC2(Br)COCOC12O` (stereo not given) gave ARNT-TACC3 inh 8.9*.
For C[C@@H]1CN([C@H](C)CO)C(=O)c2cc(C#CCN(C)C)cnc2O[C@@H]1CN(C)C(=O)NC1CCCCC1 the results were ARNT-TACC3 inh 0.6.
Screening COc1ccc(Cl)cc1C(=O)NCC(=O)OCc1ccccc1 returned HSF1 inhib -52.4*, HIF act 0.2, HSF-1 act -65.1 and ARNT-TACC3 inh -3.1.
Screening COc1cccc(/C=N/Nc2cc(-n3nc(C)cc3-c3ccccc3)ncn2)c1O returned HSP90 refold inh 4.5, HSF1 inhib -5.0, HIF act 51.8* and HSF-1 act -11.3.
`COc1cccc(C(=O)NCCOc2cc(C)cc(C)c2)c1` gave HSP90 refold inh -6.0, HSF1 inhib -12.4, HIF act -0.3, HSF-1 act -8.3 and ARNT-TACC3 inh 8.0.
c1ccc(Nc2c(-c3ccco3)nc3ccccn23)cc1 was read as HSP90 refold inh -7.9, HSF1 inhib 43.8, HIF act 0.2 and HSF-1 act 80.5*.
`CCCCOc1ccc(C(=O)N/N=C/c2cn[nH]c2-c2ccc(OC)c(OC)c2)cc1` gave HSP90 refold inh 0.5, HSF1 inhib 17.3, HIF act -0.3, HSF-1 act 54.1* and ARNT-TACC3 inh -1.0.
CS(=O)(=O)c1ccc(C(=O)OCc2nnc(-c3ccc(Cl)cc3)o2)cc1[N+](=O)[O-] was read as HSP90 refold inh -0.9, HSF1 inhib -96.0*, HIF act 1.1, HSF-1 act -95.4 and ARNT-TACC3 inh 2.9.
Screening C[C@H]1CN([C@@H](C)CO)C(=O)c2cc(C#CCN(C)C)cnc2O[C@@H]1CN(C)C(=O)Nc1cccc(F)c1 returned ARNT-TACC3 inh 4.6.
Screening Cc1ccc(C(C)C)c(OCc2ccc(C(=O)N/N=C/c3cccc(O)c3O)cc2)c1 returned HSP90 refold inh 7.9, HSF1 inhib -48.7, HIF act 70.0*, HSF-1 act -57.8 and ARNT-TACC3 inh -13.6.
O=S(=O)(c1ccc(Cl)s1)N1CCc2ccccc2C1 was read as HSP90 refold inh 2.6, HSF1 inhib 22.8, HIF act -0.2, HSF-1 act 3.9 and ARNT-TACC3 inh -10.8.
For COc1ccc(NC(=O)N(C)C[C@@H]2OCc3ccccc3-c3ccccc3C(=O)N([C@H](C)CO)C[C@@H]2C)cc1 the results were ARNT-TACC3 inh -3.1.
CCCn1c(SCc2nc3sc(C)c(C)c3c(=O)[nH]2)nc2ccccc2c1=O was read as HSP90 refold inh -1.1, HSF1 inhib 61.0, HIF act -1.6, HSF-1 act 113.8* and ARNT-TACC3 inh -3.7.
Screening Cc1nc2ccccc2n1CC(O)COCC1CC=CCC1 (stereo not given) returned HSP90 refold inh -4.2, HSF1 inhib 41.8, HIF act 0.4 and HSF-1 act 86.9*.
For COc1ccc(NC(=O)c2ccc3c(c2)NC(=O)CS3)cc1S(=O)(=O)Nc1ccc(Br)cc1 the results were HSP90 refold inh 7.4, HSF1 inhib 5.5, HIF act 1.2 and HSF-1 act 19.9.
`COc1ccc(-c2nc3ccccn3c2NCc2ccc3c(c2)OCO3)cc1` gave HSP90 refold inh -7.6, HSF1 inhib 3.1, HIF act 2.6, HSF-1 act -2.0 and ARNT-TACC3 inh 24.5.
CCOC(=O)N1CCN(c2ccc(Cl)c(Cl)c2)CC1 was read as HSP90 refold inh 0.8, HSF1 inhib 3.5, HIF act 107.4*, HSF-1 act -8.5 and ARNT-TACC3 inh -14.1.
COc1ccc(/C=C(\C#N)C(=O)Nc2cccc(C)n2)cc1 was read as HSP90 refold inh 1.2, HSF1 inhib 52.2, HIF act -23.1, HSF-1 act 70.6* and ARNT-TACC3 inh -6.6.
Screening O=[N+]([O-])c1ccc(COn2nnc3ccccc32)cc1 returned HSP90 refold inh -2.5, HSF1 inhib 19.7, HIF act 0.8, HSF-1 act 30.0 and ARNT-TACC3 inh -2.7.
O=C(c1ccc(-c2cc(O)c3ncccc3c2)cc1)N1CCNCC1 was read as ARNT-TACC3 inh 66.3*.
For CSc1nc(-c2ccc(C)cc2)nc(C(Cl)Cl)n1 the results were HSP90 refold inh -4.2, HSF1 inhib 27.7, HIF act -0.6, HSF-1 act 36.7 and ARNT-TACC3 inh -5.3.
For N#Cc1cc(Cl)c(NCC2CCCO2)cc1C#N (stereo not given) the results were HSP90 refold inh 4.2, HSF1 inhib 49.5, HIF act -16.6, HSF-1 act 88.6* and ARNT-TACC3 inh -13.0.
For Cc1cc(C)c2c3c(sc2n1)C(=O)N(c1ccccc1C)CC(=O)N3 the results were HSP90 refold inh 0.7, HSF1 inhib -6.3, HIF act 0.4, HSF-1 act 15.5 and ARNT-TACC3 inh 4.0.
`CCC(=O)N(C)C[C@H]1Oc2cc(-c3ccccc3)ccc2S(=O)(=O)N([C@@H](C)CO)C[C@H]1C` gave ARNT-TACC3 inh -6.3.
For Clc1ccccc1/C=N/NC1=Nc2cccc3cccc1c23 the results were HSP90 refold inh -2.8, HSF1 inhib -17.0, HIF act 1.0, HSF-1 act -31.2 and ARNT-TACC3 inh 1.5.
C[C@H]1CN([C@@H](C)CO)C(=O)c2cccc(NC(=O)c3ccc(-c4nccs4)cc3)c2O[C@@H]1CN(C)S(=O)(=O)c1ccc(F)cc1 was read as ARNT-TACC3 inh -7.1.
For CCN(CCNC(=O)CS(=O)(=O)Cc1nc(-c2cccc(OC)c2)oc1C)c1ccccc1 the results were HSP90 refold inh 0.8, HSF1 inhib 53.7, HIF act -0.6, HSF-1 act 78.4* and ARNT-TACC3 inh -5.3.
For CCNC(=O)[C@H]1[C@H](CO)[C@H]2Cn3c(ccc(-c4cccc(F)c4)c3=O)[C@H]2N1Cc1nccs1 the results were ARNT-TACC3 inh -5.8.
For CC(=O)c1cccc(NC(=S)NC(=O)c2ccccc2)c1 the results were HSP90 refold inh -2.4, HSF1 inhib 22.2, HIF act 2.4, HSF-1 act 54.5* and ARNT-TACC3 inh 6.0.
`O=C(NCCCN1CCCCCC1)c1ccc2c(Cl)c3c(nc2c1)CCCC3` gave HSP90 refold inh 1.1, HSF1 inhib 5.6, HIF act 0.3, HSF-1 act -9.3 and ARNT-TACC3 inh 1.4.
`CN(C)C(=O)c1ccc(-c2ccc([C@@H]3[C@@H](CO)N4CCCCN(C(=O)C5CCCC5)C[C@H]34)cc2)cc1` gave ARNT-TACC3 inh 3.4.
